Reference: PubChem BioAssay AID2314 (National Center for Advancing Translational Sciences (NCATS), 2010)
About 37,000 (12%) of roughly 300,000 compounds were called active. Shown is part of a subset that was picked to be rich in actives. A number with no mark means an inactive call. Rule as the data show it: active = max response mostly above about 13% (no sharp cut-off); inactive = mostly below about 14%.

Assay: Cycloheximide Counterscreen for Small Molecule Inhibitors of Shiga Toxin; also: read at 38.3 µM for the half of the compounds with a filed dose; 0% is about no effect
Settings: cell reporter, cycloheximide protein synthesis inhibition counterscreen; hits give high values

Row | Compound | max response
1 | Cc1nn(C)c(C)c1Sc1ccccc1N | 1.39%
2 | Cc1ccc(-c2noc(CC(c3ccccc3)c3ccccc3)n2)cc1 | 11%
3 | O=C(Nc1ccccc1)Nc1nnc(COc2ccccc2F)s1 | 0.805%
4 | Cc1ccc2oc(=O)c3cnn(CC(=O)N(Cc4ccco4)C4CCCCC4)c3c2c1 | -5.66%
5 | COc1cccc(NC(=O)c2nn(C34CC5CC(CC(C5)C3)C4)cc2[N+](=O)[O-])c1 | 13.1%
6 | COc1ccc(-c2csc(-c3cccs3)n2)cc1OC | 59.6% (active)
7 | COc1cccc(C(=O)Nc2nnc(S(=O)(=O)N(C)c3ccccc3)s2)c1 | -2.81%
8 | Cc1cc(-c2ccc(S(=O)(=O)N3CCc4ccccc4C3)s2)on1 | -3.48%
9 | CC(C)CC[n+]1ccn(C2=C([O-])c3ccccc3C(=O)/C2=N\S(=O)(=O)c2ccccc2)c1 | -1.98%
10 | COc1ccccc1-c1nnc(NC(=O)c2ccc3ncsc3c2)o1 | 66.2% (active)
11 | O=C1N=C2SCCN2/C1=C\c1c(Cl)cccc1Cl | 1.23%
12 | COc1ccc(NC(=O)CN2C(=O)CSC2=O)cc1 | -1.12%
13 | Cc1ccc2nc(SCc3cn4c(C)cc(C)nc4n3)[nH]c2c1 | -4.98%
14 | Cc1cccc2c1cnn2C(=O)CCC(=O)NC1CCCCC1 | 4.44%
15 | CCc1nc2cccnc2n1-c1ccc(C(=O)O)cc1 | -1.63%
16 | COc1ccccc1NC(=O)C1=C(C)NC(=O)NC1c1ccc(C)s1 (stereo not drawn) | -3.68%
17 | COc1ccc2nc(Nc3nc4ccc(NC(C)=O)cc4s3)sc2c1 | 6.12%
18 | Cc1ccc(COc2ccc(C(=O)NN)cc2)cc1 | 15.8%
19 | Cc1n[nH]c(=S)n1/N=C/c1ccc(Br)o1 | -1.34%
20 | CCOC(=O)N1CCC(NC(=O)c2ccc3nc(N4CCOCC4)sc3c2)CC1 | -1.55%
21 | CN1CCN(c2ccc(CNS(=O)(=O)c3cccc(F)c3)cc2)CC1 | -2.69%

Row | Compound | max response
22 | COc1ccc(CCn2c(-c3ccco3)nc3nc4ccccc4nc32)cc1OC | 7.86%
23 | COC(=O)C(CC(C)C)NS(=O)(=O)c1cc(Br)ccc1Br (stereo not drawn) | -8.13%
24 | CCC(CC)NC(=O)/C=C/c1cccc([N+](=O)[O-])c1 | -4.49%
25 | C=CCc1c(C)nc2cc(-c3ccccc3)[nH]n2c1=O | 37% (active)
26 | CCCCNC(=O)CSc1nc2ccc(NC(=O)CSc3nnc(COc4ccccc4C)n3C)cc2s1 | 5.25%
27 | Cc1cc(Nc2cccc(C)c2C)n2ncnc2n1 | -1.07%
28 | CC1CCN(c2oc(-c3ccccc3F)nc2C#N)CC1 | 28.8% (active)
29 | CCCCC(=O)N/N=C(\C)CC(=O)Nc1cc(Cl)ccc1OC | -1.06%
30 | O=S(=O)(c1ccccc1)c1nc(-c2ccccc2)oc1NCCCN1CCOCC1 | -2.06%
31 | C/C(=N\NC(=S)NC1CCCCC1)c1ccc(C)o1 | 26.6%
32 | COC(=O)c1ccc(NC(=O)c2ccco2)cc1 | 25.4% (active)
33 | O=C(Nc1cccn(Cc2c(Cl)cccc2Cl)c1=O)c1ccc(Cl)cc1 | 1.71%
34 | Cc1ccccc1C(=O)Nc1ccc(N2CCCCCC2)cc1 | 19% (active)
35 | COc1ccc(S(=O)(=O)N(C)C)cc1NC(=O)CSc1ncccn1 | 8.4%
36 | CCc1ccc(C(CNc2nc(C(F)(F)F)nc3ccccc23)N(C)C)cc1 (stereo not drawn) | -6.3%
37 | CCCCC1(C(=O)OCC)NC(c2ccc(O)cc2)C2C(=O)N(c3ccccc3)C(=O)C21 (stereo not drawn) | -1.77%
38 | O=C(Nc1ccncc1)Nc1ccc(F)cc1 | 21.6% (active)
39 | O=C(O)/C=C/c1cn(-c2ccccc2)nc1-c1cccs1 | 20.8% (active)
40 | CN(Cc1ccccc1)C(=O)c1ccc(NC2=NC3CS(=O)(=O)CC3S2)cc1 (stereo not drawn) | 0.883%
41 | CCOc1ccc2nc(Cl)c(C3CC(c4ccccc4)=NN3C(=O)c3cccs3)cc2c1 (stereo not drawn) | -1.42%
42 | CN1/C(=c2/s/c(=C3/C(=O)N(c4ccccc4)NC3=Nc3ccccc3)n(C)c2=O)C(C)(C)c2ccccc21 | -0.907%

Row | Compound | max response
43 | CCOC(=O)C1CCN(c2ccc(C(=O)O)cc2[N+](=O)[O-])CC1 | -2.89%
44 | Cc1ccc(-c2cc(C(=O)N3CCc4ccccc4C3)no2)cc1 | 10.4%
45 | CCOC(=O)c1c(CC(C)C)csc1/N=C/C1=C(O)CCCC1=O | -1.4%
46 | CCOc1cc(/C=C2\SC(N3CCCCC3)=NC2=O)ccc1O | 36.3% (active)
47 | O=C1[C@@H]2C(c3cccnc3)=NO[C@@H]2C(=O)N1c1ccc(Cl)cc1Cl | -1.88%
48 | COc1ccc(CNS(=O)(=O)c2ccc(-c3cnc(C4CC4)o3)cc2)cc1 | -0.963%
49 | CNC[C@H](CC1CCCCC1)NC[C@H](NCCC1CCCC1)[C@H](C)O | -3.05%
50 | CCC(=O)Nc1ccc(S(=O)(=O)Nc2c(NC)c3ccccc3oc2=O)cc1 | 11%
51 | COc1ccc2[nH]c(C(=O)N/N=C/c3cc(OC)c(OC)c(OC)c3)cc2c1 | 13.6%
52 | CCOc1cccc(-c2nn3c(-c4ccccn4)nnc3s2)c1 | 22.6% (active)
53 | COc1ccc(F)c(-c2nc(CN3CCC(c4ccccc4)CC3)c(C)o2)c1 | -1.94%
54 | CCCCOP(=O)(c1ccc(N(C)C)cc1)C(O)c1cc(OC)ccc1OC (stereo not drawn) | -3.9%
55 | CN(C)c1ccc(C(CC(=O)O)C(=O)O)cc1 (stereo not drawn) | 38.6% (active)
56 | COc1ccccc1N(CC(=O)N/N=C(\C)c1ccccc1O)S(=O)(=O)c1ccc(C)cc1 | -1.67%
57 | COc1ccc(C(=O)Nc2ccccc2C(=O)N2CCN(c3ccccc3)CC2)cc1 | 11.6%
58 | O=C(O)c1ccccc1-c1ccccc1C(=O)NCc1cccnc1 | -0.956%
59 | COc1ccc2cc(CCl)c(Cl)nc2c1 | 27% (active)
60 | CCCCOc1ccc(C(=O)NCc2ccncc2)cc1 | 4.92%
61 | COc1ccc(NC(=O)Nc2ccc3nsnc3c2)cc1 | 49.2% (active)
62 | COc1cccc(Nc2ncccc2C(=O)O)c1 | 48% (active)
63 | CN(C)CCCNC(=O)c1ccc2[nH]c3ccccc3c2c1 | -1.73%
